hcGAS inh = Primary biochemical luminescence assay for human cyclic GMP-AMP synthase inhibitors | recombinant h-cGAS, ATP depletion, Kinase-Glo luminescence | inhibition, % at 12.5 µM | 0.081% of 290,000 active | AID 1259398, 2018
Target sequence (Q8N884 whole entry, looked up): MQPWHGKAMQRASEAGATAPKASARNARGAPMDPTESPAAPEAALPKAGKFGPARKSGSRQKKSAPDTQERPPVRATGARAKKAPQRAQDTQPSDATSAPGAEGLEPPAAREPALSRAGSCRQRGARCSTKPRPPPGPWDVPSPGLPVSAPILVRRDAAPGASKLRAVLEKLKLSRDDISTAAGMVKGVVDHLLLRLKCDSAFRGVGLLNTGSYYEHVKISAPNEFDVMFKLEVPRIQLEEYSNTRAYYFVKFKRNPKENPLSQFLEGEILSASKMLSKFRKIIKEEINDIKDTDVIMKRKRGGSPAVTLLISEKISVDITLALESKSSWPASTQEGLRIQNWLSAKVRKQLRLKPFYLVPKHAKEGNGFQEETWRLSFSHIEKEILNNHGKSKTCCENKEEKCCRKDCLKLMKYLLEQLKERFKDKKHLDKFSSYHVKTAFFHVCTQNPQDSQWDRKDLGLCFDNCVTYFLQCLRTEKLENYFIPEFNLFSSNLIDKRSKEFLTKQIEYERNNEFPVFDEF
mcGAS inh = cyclic GMP-AMP synthase inhibitors, mouse, primary biochemical chemiluminescence; Q8C6L5; recombinant cGAS, Kinase-Glo ATP depletion luminescence; inhibition, % at 12.5 µM; 0.15% of 160,000 active; AID 1259399, 2018
NPYLR7 ag = agonists of mosquito NPYLR7 receptor, primary screen, cell-based, Aedes aegypti, calcium fluorescence, mosquito biting behavior | activation, % at 10 µM | Aedes aegypti neuropeptide Y-like receptor 7 (NPYLR7) | HEK293T NPYLR7/Galpha15, GCaMP6s calcium fluorescence | 0.15% of 270,000 active; in the data active = activation above about 40%
Large screens that a line does not name were inactive; ! = not active in a repeat. A selection: hits, their analogues and other compounds. The true share with any hit is near 0.28%. Cut-off read from the data, not from the text of the source, unless noted: active = inhibition above about 40%; inactive = the rest.

CCN1/C(=C\C=C2/SC(=NCc3ccccc3)N(C)C2=O)Sc2ccccc21	none
Cc1cccc(C2=N/C(=C\c3cc4cc5c6c(c4oc3=O)CCCN6CCC5)C(=O)O2)c1	NPYLR7 ag 117
O=c1oc(-c2ccccc2Br)nc2ccccc12	none
Cc1cc([N+](=O)[O-])ccc1N1C(=O)/C(=C\c2ccncc2)N(C)C1=S	none
O=c1oc(C=Cc2ccco2)nc2sc3c(c12)CCCC3	none (no result: mcGAS inh)
O=C(Nc1ccccc1F)c1ccc2c(c1)S(=O)(=O)Nc1ncnn1-2	none
CC(C)Oc1ccc(S(=O)(=O)N2CCCCC2)cc1NC(=O)CSc1nncn1C1CC1	mcGAS inh 56
COC(=O)/C(C#N)=C/c1c(OC)[nH]c2ccccc12	none (no result: mcGAS inh)
CCn1cc(C(=O)O)c(=O)c2cnc(N3CCNCC3)nc21	NPYLR7 ag 70!
Cc1cc(NC(=O)CN2CCOc3ccccc32)no1	none (no result: mcGAS inh)
C#CCOCC(O)CN(Cc1cccn1Cc1ccccc1C)C1CC1 (stereo not drawn)	mcGAS inh 41
CCC(C)(C)C1CCC(NS(=O)(=O)c2ncn(C)c2Cl)CC1 (stereo not drawn)	none
COc1ccc(/C=C2\Oc3c4c(cc(C)c3C2=O)OCN(Cc2ccncc2)C4)cc1	none
O=C(CC1SC(=O)NC1=O)Oc1ccc(/C=C2\SC(=O)NC2=S)cc1 (stereo not drawn)	hcGAS inh 43.7, NPYLR7 ag 158.4 (no result: mcGAS inh)
N[C@@H](Cc1cc(-c2ccc(Cl)cc2Cl)cc(CP(=O)(O)O)c1O)C(=O)O	hcGAS inh 53 (no result: mcGAS inh)
COc1ccc(NC(=O)CN2C(=O)c3ccccc3NC23CCN(C)CC3)cn1	NPYLR7 ag 49 (no result: mcGAS inh)
Nc1c(S(=O)(=O)O)cc(Nc2cccc3ccccc23)c2c1C(=O)c1ccccc1C2=O	none (no result: mcGAS inh)
O=C(O)Cc1cc(I)c(Oc2ccc(O)c(I)c2)c(I)c1	none
COc1ccc(NCc2cc(OC)c3c(c2)OCCO3)cn1	none
N#Cc1ccc(N2CCN(C(=O)c3ccc4c(c3)OCCCO4)CC2)nc1	none (no result: mcGAS inh)
COc1cccc(OCc2ccccc2)c1C(=O)NCCCCc1ccccc1	none
CCOC(=O)c1ccc2nc(NC(=O)CSc3nnc(C)c(=O)[nH]3)sc2c1	none
O=C(CC1CC2CCC1C2)NNC(=O)c1ccccc1 (stereo not drawn)	none (no result: mcGAS inh)
O=c1c(O)c(-c2ccc(O)cc2O)oc2cc(O)cc(O)c12	none
Cc1nn2c(=O)[nH]c(SCC(=O)NCCc3ccccc3)nc2c1-c1ccccc1	none
O=c1[nH]c2c(Br)c(Br)c(Br)cc2o1	mcGAS inh 66
CCN1CC=C2C(C#N)C(=N)C(C#N)(C#N)C(c3cccs3)C2C1 (stereo not drawn)	NPYLR7 ag 49.9
CN1C(=C2C(=O)CC(C)(C)CC2=O)Sc2ccccc21	none (no result: mcGAS inh)
N#Cc1ccc(-c2ccc3c(n2)C(=O)N(CC(=O)NCCCN2CCOCC2)C3)cc1	none
N#CC1C(=N)SC(=N)C(C#N)C1c1ccccc1F (stereo not drawn)	hcGAS inh 68!, mcGAS inh 59, NPYLR7 ag 47!
COC(=O)c1ccc(NC(=O)NCc2sccc2C)cc1	none (no result: mcGAS inh)
COCC(=O)N1CCCC(C(=O)NC2CCCC[C@H]2NC(=O)c2ccccc2)C1 (stereo partly drawn)	none (no result: NPYLR7 ag)
NC(=O)NN=Cc1cc(Br)cc(Br)c1O	none (no result: mcGAS inh)
NC(=NCCCCCCN=C(N)N=C(N)Nc1ccc(Cl)cc1)N=C(N)Nc1ccc(Cl)cc1	NPYLR7 ag 70!
Cc1ccc(OC(C)C(=O)O)c(Br)c1 (stereo not drawn)	none
C=C1C(=O)O[C@@H]2C[C@@]3(C)CCC[C@H](C)C3=C[C@H]12	mcGAS inh 93
Cc1ccccc1-c1cc(C(=O)NC(C)c2ccccc2)c2ccccc2n1 (stereo not drawn)	none
COCC(=O)Nc1ccc(N2CCN(C(=O)CCC3CCCC3)CC2)nc1	none
Nc1ccc2oc(=O)[nH]c2c1	none
Cc1ccc(Nc2nc(Nc3cccc(F)c3)nc3nccnc23)c(C)c1	NPYLR7 ag 52 (no result: mcGAS inh)
O=C(O)C1Cc2[nH]cnc2C(c2ccc(F)cc2)N1C(=S)Nc1ccccc1 (stereo not drawn)	none
O=S(=O)(c1ccccc1)c1ccccc1Nc1ccccc1	hcGAS inh 78 (no result: mcGAS inh)
N#Cc1c(N)nc(SCC(=O)c2ccccc2)c(C#N)c1-c1ccc(O)cc1	none
CN(Cc1cc(C(C)(C)C)n[nH]1)c1nc(CCN)nc2ccccc12	none (no result: mcGAS inh, NPYLR7 ag)
O=C(c1ccccc1)N1N=C(c2ccc(Br)cc2)CC1c1ccccc1F (stereo not drawn)	none
O=C(NCCN1CCCC1)C1(c2ccc(F)cc2)CCOCC1	none (no result: mcGAS inh)
FC(F)(F)c1cccc(NC(=S)NCCN2CCCCC2)c1	none
CCCc1ccccc1N1C(=O)CSC1c1ccc(NC(=O)CCl)cc1 (stereo not drawn)	NPYLR7 ag 41.8
CCOC(=O)c1ccc(NC(=O)CSc2nnc(NC(=O)c3ccccc3)s2)cc1	none (no result: mcGAS inh)
FC(F)(F)c1cccc(C=Cc2nc3ccccc3o2)c1	none (no result: mcGAS inh)
COc1ccc(C2CC(c3ccccc3OC)=NN2C(=O)CN2CCCC2)cc1 (stereo not drawn)	none
COc1ccc(-c2cc(CN3CCN(S(=O)(=O)c4cc(C)ccc4C)CC3)on2)cc1	none
O=c1c(O)c(-c2cc(O)c(O)c(O)c2)oc2cc(O)cc(O)c12	hcGAS inh 71, mcGAS inh 82
CCn1cc(SCC(=O)N2C[C@H](N)C[C@H]2C(=O)NC)c2ccccc21	none (no result: mcGAS inh)
NC(=O)N/N=C\c1c[nH]c2ccccc12	none
Oc1c(Br)cc(Br)cc1C=NC1CC1	hcGAS inh 53 (no result: mcGAS inh)
CN1CCN(N=CC2C(=O)Nc3ccccc32)CC1 (stereo not drawn)	none (no result: mcGAS inh)
CCCS(=O)(=O)N1CCN=C1SCc1ccccc1C	NPYLR7 ag 44
CC(C)(C)NN=Cc1cc(Br)c(O)c(Br)c1	mcGAS inh 75
Cc1cc(C=C2Sc3ccccc3N2C)cc(C)[n+]1N1CCN(C)CC1	none (no result: mcGAS inh)
NC(=O)C1CCN(C(=O)CCN(CCc2ccccc2)C(=O)c2cnccn2)CC1	hcGAS inh active (no result: mcGAS inh)
C=CCn1c(SCC(=O)c2ccc[nH]2)nnc1C1CCCCC1	none
COc1ccc(-c2cc(C(=O)N/N=C\c3ccc(Br)cc3)[nH]n2)cc1	none
NC(=O)c1cnc(Sc2ccc3[nH]c(=O)oc3c2)c(Cl)c1	none
COC(=O)c1cccc(CSc2nnc(-c3ccc(OC)cc3)n2-c2ccc(Cl)c(Cl)c2)c1	none
O=c1[nH]c2c(Br)c(Br)c(Cl)cc2o1	mcGAS inh 90
COc1cc(C=CC(=O)c2ccc3c(c2)OCCO3)cc(Br)c1O	NPYLR7 ag 145
Nn1c(O)c(C2=c3cc([N+](=O)[O-])ccc3=NC2=O)sc1=S	none (no result: mcGAS inh)
Cc1cc(C)c(-c2csc(NC(=O)CCc3c(C)nc4nc(N)nn4c3C)n2)c(C)c1	none
CN(C)CCc1cc2c(c3c1ccc1ccccc13)OCO2	hcGAS inh 70, mcGAS inh 56
COC(=O)c1ccc(COC(CN2CCN(C(=O)c3cccn3C)CC2)c2cccc(OC)c2)cc1 (stereo not drawn)	none
O=c1[nH]c(=S)[nH]c2c1C(c1cccc([N+](=O)[O-])c1)c1c([nH]c(=S)[nH]c1=O)O2	mcGAS inh 55.2
CCCc1nc(C(=O)N2CCCC(c3[nH]ncc3CC)C2)cs1 (stereo not drawn)	none
O=C(OC[C@H]1O[C@H](OC(=O)c2cc(O)c(O)c(OC(=O)c3cc(O)c(O)c(O)c3)c2)[C@H](OC(=O)c2cc(O)c(O)c(OC(=O)c3cc(O)c(O)c(O)c3)c2)[C@@H](OC(=O)c2cc(O)c(O)c(OC(=O)c3cc(O)c(O)c(O)c3)c2)[C@@H]1OC(=O)c1cc(O)c(O)c(OC(=O)c2cc(O)c(O)c(O)c2)c1)c1cc(O)c(O)c(OC(=O)c2cc(O)c(O)c(O)c2)c1	hcGAS inh 51 (no result: mcGAS inh)

Screening data: PubChem BioAssay, Fisher Drug Discovery Resource Center
